Results as given in ChEMBL document CHEMBL3988442, “University of Dundee, Small-Polar-MMV Screening Library” (2021).
The campaign covered roughly 48,000 compounds. About 13,000 (27%) showed an effect of 50% or more. The list shows a part of the results.

Test system: Wolbachia pipientis
Assay: Anti-Wolbachia Cell-Based Screen
Assay type: functional
Set-up: scale not given: in the data most compounds retested in dose-response had high values
Settings: 5 µM

SMILES | Percent Effect [%]
CC(=O)c1csc(-c2csc(Cn3ccc(=O)[nH]c3=O)n2)c1 | -9.484
OCCNc1nccc(-c2c[nH]nc2-c2ccco2)n1 | 131.5
Cc1oc(CN(C)C(=O)c2ccc(Br)cc2)cc1C(=O)O | 5.692
CN(C)C(=O)COCc1cncc2c1CCN(Cc1ccccn1)C2.O=C(O)C(F)(F)F.O=C(O)C(F)(F)F | 86.2
O=S1(=O)C[C@@H]2[C@H](C1)N(Cc1cc(Cl)cc(Cl)c1)CCN2CCO | 13.48
Cc1ccc(CN2CC[C@H]3C(=O)N(c4cccnc4)CCO[C@H]3C2)o1 | -2.706
Cc1ccc(CN(CCN(C)C)Cc2ncc[nH]2)s1 | -6.049
COc1ccc(CC(=O)N2CCCC2Cn2cccn2)cc1F (centres undefined) | 2.407
C[C@@H]1CN(CC(C)(C)N2CCCCC2)CC[C@@]1(O)C1CC1 | 22.77
COc1ccccc1OCC(=O)N1CCC[C@]2(C[C@@H](OC)CO2)C1 | -30.12
CCc1nc(C(=O)N2CCN(C)CC2C)nn1-c1ccccc1Cl (centres undefined) | 4.953
CCc1noc(CN2CCN(Cc3cccs3)CC2)n1 | 91.28
O=C(NCc1ccccc1)N1C[C@H]2C[C@H](C(=O)N3CCCC3)[C@@H](C1)O2 | 8.283
CC(C)(C)CN1CCC[C@H]1c1nc(-c2cncnc2N)no1 | -5.651
O=C(CCc1cc2n(n1)CCCN(C(=O)[C@H]1CCCO1)C2)NC1CC1 | 170.3
Cc1cc(C2CCCN2C(=O)CN(C)Cc2ccccc2)no1 (centres undefined) | -3.366
CCOC(C)c1nc(CN2CCC(C3OCCO3)CC2)cs1 (centres undefined) | -5.348
CN(CCC(F)(F)F)Cc1nc2ccccc2c(=O)[nH]1 | -3.599
CN(C)C1COC2(CCN(Cc3nccs3)CC2)C1.O=C(O)C(F)(F)F.O=C(O)C(F)(F)F (centres undefined) | 52.92
Cc1cc(C(=O)N2CCN(C(=O)Cc3ccccn3)CC2)c(C)s1 | 2.124
CO[C@H]1COCCN(C(=O)c2ccno2)C1 | -14.2
CNC(=O)CS(=O)(=O)C1CCN(S(=O)(=O)c2cccc(C(C)=O)c2)CC1 | -4.98
O=C(O)C1(Oc2ccc3ccccc3c2)CCN(c2ccncc2)CC1 | -19.78
CC(C)(C)SCC(=O)Nc1cc(-n2nnnc2C2CC2)ccc1F | -2.902
NC(=O)c1c(NC(=O)C2CCCO2)sc2c1CCc1ccccc1-2 (centres undefined) | 117

SMILES | Percent Effect [%]
CCC(C)(CC(=O)OC)NCc1c(C)noc1C (centres undefined) | -10.12
CCN(CC)C(=O)c1c(Cl)cnn1CC | 102.5
O=C(COCc1nc(-c2ccncc2)no1)N1CCCCCC1 | -13.27
Cc1cc(C)c(CNC(=O)NCc2nnc3n2CCCCC3)c(=O)[nH]1 | -9.467
CS(=O)(=O)Cc1nc(CNc2c(F)cc(F)cc2F)cs1 | 22.22
O=C(NC1CC1)[C@H]1C[C@H]2OCC[C@H]2N(CC2CCOCC2)C1.O=C(O)C(F)(F)F | 0.97
CC(=O)N(Cc1noc(C)n1)C1CCN(Cc2ccon2)C1 (centres undefined) | 2.71
CC(CNC(=O)c1c[nH]nn1)Oc1ccccc1Br (centres undefined) | -9.853
O=C(NCC(=O)N1CCCCC1)c1ccc(Cl)cc1I | -12.84
CN(C)CCNc1ccc(-c2nc(COc3ccccc3)no2)cn1 | -0.8633
Cc1ccc2nc(CNCCCN3CCCC3)cc(O)c2c1 | -3.941
Cc1cc(NCC2CCN(c3ccccc3)C2)n2ncnc2n1 (centres undefined) | 0.02222
COc1cc(-c2nccn2CCn2cccn2)cc2c1OCO2 | -19.98
CC(=O)Nc1ccc(CN2CCOC2=O)cc1 | -1.092
CCCNS(=O)(=O)Cc1ccc(Br)cc1 | -14.67
CC(C)(C)c1n[nH]c(C2CN(CCc3cccs3)CCO2)n1 (centres undefined) | 121.2
O=C(c1ccncc1)N1CCc2onc(CN3CCCC3)c2C1 | -9.45
CCc1nc2n(n1)CCCC2NC(=O)Nc1cc(OC)ccc1C (centres undefined) | 24.05
Cc1cccc(COc2ccc(C(C)NC(=O)CNC(N)=O)cc2)c1 (centres undefined) | 98.3
O=C(O)[C@@H]1CN(C(=O)c2ccc3nccnc3c2)C[C@H]1c1ccncc1 | -8.549
Cc1cccc(C2(NCCCS(C)(=O)=O)CCCC2)c1 | -2.725
CCOCCC(=O)Nc1cc(C)cnc1OC | 1.473
COc1ncccc1CN1Cc2nccn2CC(Cn2cccn2)C1 (centres undefined) | 99.64
O=C(NCc1cccnc1)NC1CCCN(c2ncccn2)C1 (centres undefined) | 12.61
CC(C)c1nc(C2CCCN2CCS(C)(=O)=O)no1 (centres undefined) | 108.9

SMILES | Percent Effect [%]
CCn1ncc(C(=O)N2CCCN(CCCc3ccccc3)CC2)c1C | 5.21
COc1ccc(Br)cc1CN(C)c1nc2c(cnn2C)c(=O)[nH]1 | -19.59
O=C(O)C(F)(F)F.O=C(O)C(F)(F)F.O=C(c1cccnc1)N1CC[C@H](OCC2CC2)[C@@H]1Cc1cccnc1 | -13.6
c1ccc(-c2nc3c(c(NCc4n[nH]c5c4CCC5)n2)CCNC3)cc1 | -30.21
COc1ccc(-n2nc(C3CC3)nc2CCn2cnnn2)cc1 | -7.711
Cc1cnn(CCNCc2nccn2CC(F)(F)F)c1 | -5.156
Cc1cnn(CC(C)NCc2cc(=O)n3cc(C)ccc3n2)c1 (centres undefined) | 5.917
CN(C)S(=O)(=O)N1CCC(C(O)c2ccc(Cl)cc2)CC1 (centres undefined) | -7.887
CC(=O)N[C@@H](CC(C)C)C(=O)N1CCC(n2cc(CC(C)C)nn2)CC1 | -6.729
Cl.Cl.Cn1cnc2c(N3CCCC3)nc(C3CCNCC3)cc21 | -10.47
CC(C)CN1C(=O)CO[C@@H]2CN(C(=O)[C@H]3CCCO3)C[C@H]21 | -3.768
COc1ccc(F)cc1CN1CCC(O)(CN2CCCCC2)C1 (centres undefined) | 8.228
CSc1ncccc1C(=O)N1CCC2(CC1)c1nc[nH]c1CCN2C | 9.792
O=C(O)C(F)(F)F.O=C(O)C(F)(F)F.O=C(O)C(F)(F)F.c1coc(CN2CCC3(CC2)COCCN(CCN2CCCC2)C3)c1 | 10.77
COCC(=O)N1CC[C@H]2C[C@H](c3nc(C)no3)O[C@@H]2C1 | 4.349
N#Cc1ccccc1C(=O)N1CCC2(CC(=O)NC2=O)C1 (centres undefined) | -23.72
CC(=O)NCC(=O)N1C[C@H](OCc2cccnc2)[C@H]2COC[C@H]21 | -9.929
CC(C)N(C)S(=O)(=O)N1CCN(Cc2ccco2)CC1 | -10.02
CCCn1nnnc1CSCc1cn2c(C)cccc2n1 | 8.521
CCc1cnc2c(c1NCc1ccc(OC)cc1)c(=O)n(C)c(=O)n2C | 121.6
CCN1CCCC1CNCc1cc2cc(OC)ccc2[nH]c1=O (centres undefined) | 59.94
CN1[C@H]2CC[C@@H]1CN(C(=O)c1ccc(-c3ccccc3)[nH]1)CC2 | 114.3
CN(CC1COc2ccccc2O1)C(=O)C1=NN(C)C(=O)CC1 (centres undefined) | -4.029
CCCS(=O)(=O)CCN1CCN(C(C#N)c2ccccc2)CC1 (centres undefined) | 125.8
CN1CCN(C(=O)c2cnsn2)c2cc(F)ccc21 | 151.8

SMILES | Percent Effect [%]
c1nc(N2CCN(Cc3nnnn3C3CC3)CC2)c2sccc2n1 | -5.403
O=S(=O)(NCCn1ccc(-c2ccccn2)n1)C1CCCCC1 | 96.49
Cc1ccnc(NC(=O)c2cc(C)oc2C)c1 | 11.88
CC(NCc1ccc(-c2ccc(Cl)cc2)o1)c1nnc2n1CCC2 (centres undefined) | -12.12
CC1CN(C)CCN1C(=O)c1ccn(-c2ccccc2Cl)n1 (centres undefined) | 97.32
Cn1cncc1-c1nnc([C@H]2CCN(CC3CCCCC3)C2)o1 | -8.237
COc1ccccc1NC(=O)CC(C)NCCc1sc(C)nc1C (centres undefined) | -7.62
O=C(c1ccco1)N1Cc2cnn(CC3CC3)c2C(COCC2CC2)C1 (centres undefined) | 105.1
Cc1cc(-c2nnn(CCC(N)=O)n2)ccc1F | -8.55
Cc1ccccc1CSc1ncccc1C(=O)N(C)C | 111
CCN(CC)C(=O)Cc1csc(C(C)C)n1 | -7.822
CCc1noc(C)c1C(=O)N1CCC(c2[nH]ncc2S(C)(=O)=O)C1 (centres undefined) | 111.9
O=C(CN1CCCS(=O)(=O)CC1)NCc1ccccc1F | -8.655
Oc1cccc(CNC2CCN(CCc3ccncc3)CC2)c1 | -20.44
CN(C)C(=O)c1n[nH]c2c1CN(Cc1nccs1)CC2.O=C(O)C(F)(F)F | -9.505
COCc1c(C(=O)O)nnn1Cc1cccc(C(F)(F)F)c1 | 8.575
CCN(CC)C(=O)C1CCCN1C(=O)c1cccc(-n2cnnn2)c1 (centres undefined) | 98.96
CN(CCC1CCOCC1)[C@@H]1c2ccccc2C2(CCNCC2)[C@H]1O | -1.046
Cc1ccsc1CCNC(=O)CCC1CCCCN1C (centres undefined) | 3.946
COc1ccc(CCNc2cc(-c3nc(C)no3)ccn2)cc1OC | -4.716
COC(=O)N1CCCC(C(=O)Nc2nc(C)c(SC)s2)C1 (centres undefined) | -4.415
Cc1ccc(N2Cc3cnn(C)c3C(COCC3CC3)C2)nn1.O=C(O)C(F)(F)F.O=C(O)C(F)(F)F (centres undefined) | 105.5
COc1ccc2c(=O)n(CC3CCCN(C)C3)ccc2c1OC (centres undefined) | -1.973
CCOC(=O)CC1CCCCN1C(=O)CCc1cc(Cl)no1 (centres undefined) | -3.772
